In the library only some 4% were active in any assay of this set; here they are far more common.
esBAF inh: Bmi1 luciferase reporter increase in mESCs, primary screen, esBAF inhibitor project, mouse ES cells, Bmi1 luciferase knock-in, single point; 24 h; 100% = twice the neutral-well signal; reporter increase, % at 12.5 µM; 2% of 350,000 active; AID 602393, 2012; in the data active = activation above about 40%; inconclusive = no clear call, values can overlap the other calls;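 note: 0% = median of the plate's neutral control wells and 100% = double that signal; a rise in the Bmi1 reporter signal indicates esBAF inhibition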
Statin myotox sup: suppressors of statin myotoxicity in C2C12 myotubes, primary screen, cell-based, single point, plate reader. C2C12 myotubes + simvastatin, ATP luminescence, 48 h; scaled: DMSO 0, geranylgeraniol control 100. rescue of ATP level, % at 7.49 µM. 0.78% of 330,000 active;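 active = mean ATP rescue above about 67%, or every replicate alone reaching that limit, limit read from the data, passing the limit was not always enough; inconclusive = no clear call, values can overlap the other calls; inactive = mean under the limit and some replicate under it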;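 note: myotubes were challenged with 10 µM simvastatin during compound exposure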
LMP1 NFkB inh: EBV LMP1-driven NF-kappaB luciferase reporter inhibitors, primary screen, cell-based, luminescence, single point; AID 504558, 2011; LMP1-induced NF-kappaB luciferase reporter cells; inhibition, % at 12.5 µM; 0.69% of 350,000 active; in the data active = inhibition above about 41%; inconclusive = no clear call, values can overlap the other calls;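 note: 0% = neutral control wells and 100% = reference inhibitor control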
MITF act: activators of MITF-driven TRPM1 promoter reporter, primary screen, cell-based, SK-MEL-5, luciferase, single point. SK-MEL-5 TRPM1-promoter luciferase, 24 h; % of positive control, neutral wells = 0. activation, % at 12.5 µM. AID 588334, 2011. 0.75% of 300,000 active;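 active = mean activation of at least 80% with every replicate also reaching 80%; inconclusive = mean reaches 80% but some replicate falls short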;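 note: 0% = neutral control wells and 100% = parthenolide positive control wells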
TRPM1 prom inh: inhibitors of MITF-dependent TRPM1 promoter reporter, primary screen, cell-based, SK-MEL-5, single point, luciferase. SK-MEL-5 TRPM1 promoter luciferase, 24 h. AID 488899, 2010. 0.83% of 330,000 active. inhibition, % at 12.5 µM;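 active = mean inhibition across replicates of 60% or more, whatever share of single replicates reaches that level; inconclusive = some that reach 60%, reason not given; inactive = mean inhibition across replicates below 60%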
Wnt bcat act: Wnt/beta-catenin pathway activators, primary screen, cell-based, plate reader, single point; Wnt/beta-catenin reporter cell assay, activator; activation, % at 9.35 µM; 1.2% of 300,000 active; in the data active = activation above about 30%, passing the limit was not always enough; inconclusive = no clear call, values can overlap the other calls;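 note: 0% = neutral control wells and 100% = positive control wells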
The depositor's hits bear a star.

O=C(Nc1cccnc1Cl)c1cc2ccccc2o1 was read as esBAF inh 19, Statin myotox sup -3, LMP1 NFkB inh -12, MITF act 71, TRPM1 prom inh -71 and Wnt bcat act 49*.
For O=C1C(Nc2ccccc2)=C(N2CCCCC2)C(=O)c2ccccc21 the results were esBAF inh -67, Statin myotox sup -90, LMP1 NFkB inh 5, MITF act -73 and TRPM1 prom inh 75*.
For C[C@H]1CN([C@@H](C)CO)C(=O)Cc2cc(NC(=O)NC3CCCCC3)ccc2O[C@@H]1CN(C)Cc1ccncc1 the results were esBAF inh 0 and Statin myotox sup 15.
`COc1cc(SC)ccc1C(=O)Nc1ccc(Br)cn1` gave esBAF inh -83, Statin myotox sup 6, LMP1 NFkB inh 51*, MITF act -56, TRPM1 prom inh 57 and Wnt bcat act -4.
Screening Cc1cc(N2C(=O)CC(Cc3ccccc3)C2=O)no1 (stereo not drawn) returned esBAF inh 4, Statin myotox sup 0, LMP1 NFkB inh 3, MITF act 8 and TRPM1 prom inh -6.
`COc1ccc(S(=O)(=O)Nc2ccc3c(c2)C(=O)N([C@@H](C)CO)C[C@H](C)[C@H](CN(C)S(=O)(=O)c2ccc(F)cc2)OCCCC[C@H](C)O3)cc1` gave esBAF inh 4 and Statin myotox sup 174*.
For Nc1ccc2ccccc2c1[N+](=O)[O-] the results were esBAF inh -3, Statin myotox sup 5, LMP1 NFkB inh 0, MITF act -10, TRPM1 prom inh 5 and Wnt bcat act -1.
O=C(COc1ccc([N+](=O)[O-])cc1Cl)N1CCc2ccccc21 was read as esBAF inh 66*, Statin myotox sup -7, LMP1 NFkB inh 8, MITF act 119*, TRPM1 prom inh -115 and Wnt bcat act 42*.
For COc1ccc(CNC(=O)COC(=O)CCC(=O)c2cccs2)cc1 the results were esBAF inh -5, Statin myotox sup -3, LMP1 NFkB inh -6, MITF act -2, TRPM1 prom inh 0 and Wnt bcat act 39*.
Screening CC(=O)NCCn1c(SCc2cc(F)ccc2F)nc2ccccc2c1=O returned esBAF inh -9, Statin myotox sup 3, LMP1 NFkB inh 0, MITF act 3, TRPM1 prom inh -4 and Wnt bcat act -9.
Screening Nc1ncnc2nc(-c3ccccc3)[nH]c12 returned esBAF inh 1, Statin myotox sup -21, LMP1 NFkB inh 5 and Wnt bcat act -3.
`COCCn1c(SCC(=O)Nc2sc(C)c(C)c2C#N)nnc1C(C)C` gave esBAF inh 9, LMP1 NFkB inh -11, MITF act 1, TRPM1 prom inh -5 and Wnt bcat act -5.
Screening O=C(Cc1cccc2ccccc12)Nc1cc(C(=O)O)cc(C(=O)O)c1 returned esBAF inh -10, Statin myotox sup 9, LMP1 NFkB inh 2, TRPM1 prom inh 0 and Wnt bcat act -1.
`CCOc1ccccc1NC(=O)c1cccc(NC2=NC3CS(=O)(=O)CC3S2)c1` (stereo not drawn) gave esBAF inh -2, Statin myotox sup 7, LMP1 NFkB inh 2 and Wnt bcat act 0.
Screening CCC(=O)Nc1cccc(NC(=O)c2ccc3c(c2)OCO3)c1 returned esBAF inh 11, Statin myotox sup -1, LMP1 NFkB inh -8, MITF act 12 and TRPM1 prom inh -11.
Screening CC(=O)Oc1cccc(NC(=O)c2ccc3c(c2)C(=O)N(CC(C)C)C3=O)c1 returned esBAF inh 44*, Statin myotox sup 1, LMP1 NFkB inh -3, MITF act 2, TRPM1 prom inh -1 and Wnt bcat act 27.
For N#Cc1ccc(OCC(=O)N2CCc3ccccc32)cc1 the results were esBAF inh 45*, Statin myotox sup -4, LMP1 NFkB inh -22, MITF act 72, TRPM1 prom inh -65 and Wnt bcat act -4.
For CCOC(=O)c1cn[nH]c1NC(=S)Nc1ccc(Cl)cc1 the results were esBAF inh -7, Statin myotox sup 11 and Wnt bcat act 36*.
For COc1cc(/C=C/C(=O)NC(=O)c2ccccc2O)ccc1OC(C)=O the results were esBAF inh 54*, Statin myotox sup 0, LMP1 NFkB inh 1, MITF act 66, TRPM1 prom inh -70 and Wnt bcat act -2.
O=C(CSc1nnc(-c2ccccc2)c(-c2ccccc2)n1)N1CCc2ccccc21 was read as esBAF inh -11, Statin myotox sup 26, LMP1 NFkB inh -5, MITF act 27 and TRPM1 prom inh -27.
`CC(C)CCC(C)N=Cc1c(O)n(Cc2ccccc2)c(=O)c2ccccc12` (stereo not drawn) gave LMP1 NFkB inh 1, MITF act 8 and TRPM1 prom inh -14.
`COc1ccccc1/C=C/C=N/NC(=O)c1ccccn1` gave LMP1 NFkB inh -34, MITF act 97*, TRPM1 prom inh -112 and Wnt bcat act 19.
`COc1ccc(OC)c(NC(=O)COc2coc(CN3CCc4ccccc43)cc2=O)c1` gave esBAF inh -6, Statin myotox sup 3, LMP1 NFkB inh 50*, MITF act -13, TRPM1 prom inh 13 and Wnt bcat act -5.
`COc1ccccc1CN(C)C(=O)C1COc2ccccc2O1` (stereo not drawn) gave esBAF inh 1, Statin myotox sup 4, LMP1 NFkB inh -6, TRPM1 prom inh -13 and Wnt bcat act 39*.
`COc1ccc(C2=CC(=O)CC(C)(C)C2)cc1` gave esBAF inh 2, Statin myotox sup 12, LMP1 NFkB inh -9, MITF act 21, TRPM1 prom inh -18 and Wnt bcat act 3.
`Nc1c(C(=O)N2CCCCC2)sc(=S)n1-c1ccccc1` gave esBAF inh 13, Statin myotox sup 3, LMP1 NFkB inh 13, MITF act 0 and TRPM1 prom inh 1.
For O=C(O)C1C2CCCCC2=C2CCCCC2C1C(=O)O (stereo not drawn) the results were esBAF inh -3, Statin myotox sup 9, LMP1 NFkB inh 1, MITF act 8, TRPM1 prom inh -7 and Wnt bcat act 90*.
Screening CC(=O)c1cccc(NC(=O)c2cc(-c3ccco3)on2)c1 returned esBAF inh 23, Statin myotox sup -2, LMP1 NFkB inh -7, MITF act 30, TRPM1 prom inh -33 and Wnt bcat act 1.
Screening COc1ccc(Cl)cc1C(=O)Nc1ccc(NC(C)=O)cc1 returned LMP1 NFkB inh 1, MITF act -1, TRPM1 prom inh 1 and Wnt bcat act -2.
C(=N\Nc1nc2ccccc2s1)/c1ccccn1 was read as Wnt bcat act -12.
`COc1cccc(-c2nnn(CC(C)=O)n2)c1` gave LMP1 NFkB inh -7, MITF act 82* and TRPM1 prom inh -78.
